IL1B secr inh: qHTS for Inhibitors of Inflammasome Signaling: IL-1-beta AlphaLISA Primary Screen | THP-1 LPS/ATP IL-1B secretion, AlphaLISA, 16 h; hits give low values | activity change, % at 57.5 µM | hit rate 4.7% among 360,000 | AID 743279, 2014; in the data active means activity change below about -50%; inconclusive means mostly about -30% to -49%
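THP-1 cells pretreated 1 hr with compounds (up to 57.5 uM final), then stimulated with LPS (250 ng/mL final) plus ATP (1.25 mM final); secreted IL-1B measured by AlphaLISA after 16 hr, decreased signal indicating inhibition.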
ELG1 DNA repair: qHTS screen for small molecules that inhibit ELG1-dependent DNA repair in human embryonic kidney (HEK293T) cells expressing luciferase-tagged ELG1; HEK293T ELG1-luciferase reporter, luminescence, 16 h; DNA damage induced by 5-fluorouridine; Potency, µM (series often up to 46.1 µM), without a hit: at the top dose activity change, negative = inhibition, actives largely listed as inhibitors; hit rate 2.3% among 330,000; AID 504467, 2011; further: potency means the concentration at half of the fitted maximal effect; nearly all actives have a fitted effect of over 55% in size
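5-Fluorouridine DNA damage + compound/DMSO, 2,000 cells/well, 16 h, 37 °C/5% CO2. ONE-Glo, 30 min RT, luminescence. Readout = decrease in reporter signal.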
RORg inh: qHTS for inhibitors of ROR gamma transcriptional activity. Nuclear receptor ROR-gamma (Mus musculus), P51450. Potency, µM (highest dose often 53.6 µM), for the others: at the top dose activity change, negative = inhibition, actives largely listed as inhibitors. hit rate 5.4% among 310,000. AID 2551, 2010. Drosophila S2 Gal4-RORgamma UAS-luciferase reporter, 20 h; further: potency means the concentration at half of the fitted maximal effect; nearly all actives have a fitted effect of over 60% in size
Target sequence (P51450 whole entry, looked up, the tested form may be a part): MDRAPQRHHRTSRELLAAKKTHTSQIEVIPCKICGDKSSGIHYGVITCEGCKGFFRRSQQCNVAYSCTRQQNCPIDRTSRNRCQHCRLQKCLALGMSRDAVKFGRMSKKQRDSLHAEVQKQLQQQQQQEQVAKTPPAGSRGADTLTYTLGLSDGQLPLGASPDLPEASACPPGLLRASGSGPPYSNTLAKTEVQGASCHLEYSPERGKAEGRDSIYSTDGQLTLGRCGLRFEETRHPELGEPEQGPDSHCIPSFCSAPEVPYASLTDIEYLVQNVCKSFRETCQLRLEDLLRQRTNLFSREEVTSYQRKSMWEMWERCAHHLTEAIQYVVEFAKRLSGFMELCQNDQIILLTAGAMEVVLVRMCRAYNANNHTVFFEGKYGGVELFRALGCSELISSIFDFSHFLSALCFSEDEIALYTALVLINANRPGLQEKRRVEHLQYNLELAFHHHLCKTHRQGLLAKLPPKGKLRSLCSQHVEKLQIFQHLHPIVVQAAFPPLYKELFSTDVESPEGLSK
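Luciferase reporter read in Schneider cells carrying Gal4-RORγ (mouse) and UAS-Photinus luciferase; cells given compound 1 h before 700 uM copper sulfate induction, then incubated 20 h at ambient temperature.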
TDP1 cell CPT: qHTS for Inhibitors of human tyrosyl-DNA phosphodiesterase 1 (TDP1): qHTS in cells in presence of CPT; chicken DT40 Tdp1-/-;hTDP1 cells + 20 nM CPT, ATP luminescence, 48 h; Potency, µM (top dose mostly 46.2 µM), inactives show top-dose activity change, negative = growth inhibition, usual class: inhibitors; hit rate 12% among 420,000; AID 686979, 2013; further: potency means the concentration at half of the fitted maximal effect; nearly all actives have a fitted effect of over 55% in size
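Chicken DT40 Tdp1-/- cells complemented with human TDP1, 400 cells/well, exposed to compounds plus 20 nM camptothecin for at least 48 h at 37 C; viability read as ATP content by CellTiter-Glo luminescence.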
TDP1 cell noCPT: qHTS for Inhibitors of human tyrosyl-DNA phosphodiesterase 1 (TDP1): qHTS in cells in absence of CPT; AID 686978, 2013; DT40 Tdp1-/- hTDP1 cells, no CPT, ATP luminescence, 48 h; hit rate 15% among 420,000; Potency, µM (doses to about 46.2 µM), for the others: top-dose activity change, negative = growth inhibition, hits mostly inhibitors; further: potency means the concentration at half of the fitted maximal effect; nearly all actives have a fitted effect of over 55% in size
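Readout: luminescence from CellTiter-Glo after 30 min in the dark at RT. Cells: DT40 Tdp1-/- with stable hTDP1, 400/well. Exposure: compounds alone, ≥48 hr, 37 °C.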
Gal4-VP16 FLuc: VP16 counterscreen qHTS for inhibitors of ROR gamma transcriptional activity; Drosophila S2 Gal4-VP16 UAS-luciferase, luminescence, 20 h; Potency, µM (doses to about 53.6 µM), for the others: at the highest dose activity, negative = inhibition, hits mostly inhibitors; hit rate 3.5% among 310,000; AID 2546, 2010;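 further: Gal4-VP16 expression switched on by copper sulfate through the metallothionein promoter; potency means the concentration at half of the fitted maximal effect; nearly all actives have a fitted effect of over 50% in size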
Starred values were filed as active, the others as inactive; [ ] = another dose, or the depositor's remark. An excerpt weighted towards active compounds, which were near 21% of everything screened. Unless noted, the call rests on the fitted dose curve; in most records, active means well fitted curve in the direction sought with a large enough effect; inconclusive means small, poorly fitted or top-dose-only effect, or another doubt; inactive means no such curve, though single readings can be large; an effect the other way counts as inactive or inconclusive. On the % scale 0 is the no-effect control and ±100 the full control effect.

Screening Cc1cccc(C(=O)Nc2nsc(N)n2)c1 returned IL1B secr inh 55.2, ELG1 DNA repair -0.3%, TDP1 cell CPT -18.7% and TDP1 cell noCPT -1.2%.
`O=C(COC(=O)c1cc(=O)[nH]c2ccccc12)NCc1ccccc1` gave IL1B secr inh 33.7, ELG1 DNA repair 6.4%, TDP1 cell CPT 3.6% and TDP1 cell noCPT 15.2%.
For O=C(N/N=C\c1ccc(-c2ccccc2[N+](=O)[O-])o1)C1COc2cc3ccccc3cc2O1 (stereo not drawn) the results were IL1B secr inh 7.5, ELG1 DNA repair -13.3%, RORg inh inconclusive, TDP1 cell CPT inconclusive, TDP1 cell noCPT inconclusive and Gal4-VP16 FLuc -14.7%.
`Cc1cccc(Cc2cnc(NC(=O)C3=NCCN3)s2)c1` gave IL1B secr inh 3.2, ELG1 DNA repair inconclusive, RORg inh 3.55µM*, TDP1 cell CPT -86.2%, TDP1 cell noCPT 23.1µM* and Gal4-VP16 FLuc 7.94µM*.
CCC(CC)COC(=O)C1=C(C)NC(=O)NC1c1ccc(N(C)C)cc1 (stereo not drawn) was read as IL1B secr inh inconclusive, ELG1 DNA repair inconclusive, RORg inh 27.8%, TDP1 cell CPT inconclusive, TDP1 cell noCPT 20.6µM* and Gal4-VP16 FLuc -20.6%.
For CCCCN(C)C(=O)CN1C(=O)c2cccnc2Oc2ccc(Cl)cc21 the results were TDP1 cell CPT -27.1% and TDP1 cell noCPT inconclusive.
Cc1cccc(-c2noc(CN(C(=O)COc3ccc(C(C)C)cc3)C(C)C)n2)c1 was read as TDP1 cell CPT inconclusive and TDP1 cell noCPT 16.4µM*.
Cc1ccc(NC(=O)c2cc(-c3cc(Cl)ccc3O)n[nH]2)cc1C was read as IL1B secr inh -23.5, ELG1 DNA repair inconclusive, RORg inh 2.4%, TDP1 cell CPT -11.2%, TDP1 cell noCPT -24.3% and Gal4-VP16 FLuc -5.1%.
For C=CCn1c(C)cc(C2=NNC(=Nc3ccc(C)cc3)SC2)c1C the results were IL1B secr inh -3.7, ELG1 DNA repair inconclusive, RORg inh 39.1%, TDP1 cell CPT inconclusive, TDP1 cell noCPT inconclusive and Gal4-VP16 FLuc 4.1%.
`O=C(NCc1cccnc1)c1nn(-c2ccc(Cl)cc2)nc1CO` gave TDP1 cell CPT -16.7% and TDP1 cell noCPT inconclusive.
COc1cc2c(c(OC)c1OC)-c1c(cc3c(c1OC)OCO3)CC(C)C(C)(O)C2OC(=O)c1ccccc1 (stereo not drawn) was read as RORg inh 35.1% and Gal4-VP16 FLuc 3.5%.
For CC(=O)c1cccc(NC(=S)NC(=O)Cc2ccccc2)c1 the results were IL1B secr inh -11.8, ELG1 DNA repair 14.8%, RORg inh 1.41µM*, TDP1 cell CPT -4.6%, TDP1 cell noCPT -17.3% and Gal4-VP16 FLuc 5.01µM*.
`CC(=O)Nc1ccc(S(=O)(=O)NNc2cccc(C)c2)cc1` gave IL1B secr inh 12.3, ELG1 DNA repair -9.2%, RORg inh -31.4%, TDP1 cell CPT 23.1µM*, TDP1 cell noCPT inconclusive and Gal4-VP16 FLuc -3.1%.
`COc1ccccc1NS(=O)(=O)c1cc(NC(=O)Nc2ccc(Cl)cc2Cl)ccc1N1CCCCC1` gave IL1B secr inh -5.1, ELG1 DNA repair -2.2%, RORg inh 32.3%, TDP1 cell CPT inconclusive, TDP1 cell noCPT inconclusive and Gal4-VP16 FLuc -5.6%.
Screening CCOC(=O)N/N=C/c1cc(C)n(-c2ccccc2)c1C returned IL1B secr inh -0.5, ELG1 DNA repair inconclusive, RORg inh -2.4%, TDP1 cell CPT -22.0%, TDP1 cell noCPT inconclusive and Gal4-VP16 FLuc 21.7%.
For O=Cc1ccc([B-](F)(F)F)s1 the results were IL1B secr inh 5.9, TDP1 cell CPT 10.9% and TDP1 cell noCPT 0.7%.
`COc1cccc(NC(=O)[C@@H](NC(=O)N2CCn3c2nc2ccccc23)C(C)C)c1` gave IL1B secr inh 4.7, ELG1 DNA repair 3.0%, RORg inh 12.0%, TDP1 cell CPT -12.8%, TDP1 cell noCPT 13µM* and Gal4-VP16 FLuc -4.4%.
COc1cc2c(cc1OC)-c1c(OC)c(OC)cc3ccnc(c13)C2=O was read as IL1B secr inh inconclusive, ELG1 DNA repair inconclusive, RORg inh -30.8%, TDP1 cell CPT 4.11µM*, TDP1 cell noCPT 4.11µM* and Gal4-VP16 FLuc -8.6%.
For COc1ccc(-c2cccc([C@H]3[C@@H]4C=CC[C@@H](C)[C@@H]4C(=O)N3Cc3ccccc3)c2)cc1 the results were IL1B secr inh -23.2, ELG1 DNA repair -11.1%, RORg inh 3.5%, TDP1 cell CPT 23.1µM*, TDP1 cell noCPT 20.6µM* and Gal4-VP16 FLuc -7.4%.
Screening Cc1cc(C(=O)N2CCC2(C)C(=O)Nc2ccc3[nH]ncc3c2)nn1C (stereo not drawn) returned IL1B secr inh inconclusive, TDP1 cell CPT inconclusive and TDP1 cell noCPT -17.8%.
Screening CN1CCN(c2oc(/C=C/c3ccccc3)nc2C#N)CC1 returned IL1B secr inh 4.8, ELG1 DNA repair 6.2%, RORg inh 11.5%, TDP1 cell CPT 16.0%, TDP1 cell noCPT 16.9% and Gal4-VP16 FLuc 2.6%.
Screening Cc1cccc(-n2ncc3c(Nc4ccc(C)c(Cl)c4)ncnc32)c1 returned TDP1 cell CPT 18.4µM* and TDP1 cell noCPT 18.4µM*.
Cc1ccc(C(NC(=O)N2CCOCC2)=C(Cl)Cl)cc1F was read as IL1B secr inh -100.9*, ELG1 DNA repair -24.1%, RORg inh 22.4µM*, TDP1 cell CPT 6.51µM*, TDP1 cell noCPT 16.4µM* and Gal4-VP16 FLuc 2.24µM*.
For CCn1c(N)c(C(=O)Nc2ccccc2C(=O)OC)sc1=S the results were IL1B secr inh 34.0, ELG1 DNA repair -0.5%, RORg inh -4.0%, TDP1 cell CPT inconclusive, TDP1 cell noCPT 16.4µM* and Gal4-VP16 FLuc 7.9%.
For Cc1c(C(=O)NCCSCc2ccc(F)cc2)cnn1-c1ccc(Cl)cc1 the results were ELG1 DNA repair -23.2%, RORg inh 33.5%, TDP1 cell CPT -12.5%, TDP1 cell noCPT inconclusive and Gal4-VP16 FLuc -7.5%.
Screening Cc1cc(C)cc(OCC(=O)NNC(=S)NC(=O)C2CC2)c1 returned IL1B secr inh 82.5, ELG1 DNA repair -13.0%, RORg inh inconclusive, TDP1 cell CPT 18.4µM*, TDP1 cell noCPT 13µM* and Gal4-VP16 FLuc -20.7%.
`CN1OC[C@@H]2CN(C(=O)c3ccco3)[C@H](c3ccc(-c4ccc(C#N)cc4)cc3)C[C@@H]21` gave IL1B secr inh -13.3, TDP1 cell CPT inconclusive and TDP1 cell noCPT inconclusive.

Screening data deposited in PubChem by National Center for Advancing Translational Sciences (NCATS).
